Results: PubChem BioAssay (EPA / NIEHS)
Results filed as inconclusive are left out. Active and inactive are the calls of the source. How the source made its calls, unless noted: active means hit-call score of the fitted dose curve at least 0.9, where 1 is the maximum; inconclusive means response in the unintended direction; inactive means score below 0.9.

Tests used:
[1] = TOX21_p53_BLA_p2_viability: Viability Assessment in the Tox21 HCT-116 p53 Agonism Beta-lactamase Assay, Phase 2 (AID 2283591);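 further: compound exposure lasted 16 h at 37 °C; actives lower the ATP signal meaning cytotoxicity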
Method in brief: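 HCT-116 p53-bla cells (4000/well) rested 5 h at 37C, then received compounds in DMSO (217-fold dilution) for 16 h at 37C, 5% CO2. After the CCF4 read, CellTiter-Glo was added; ATP luminescence was read after 30 min at room temperature.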

[2] = target: Cellular tumor antigen p53 (Homo sapiens) (UniProt P04637); test: TOX21_p53_BLA_p2_ratio: Tox21 HCT-116 p53 Agonism Beta-lactamase Assay, Ratio, Phase 2 (AID 2283592)
Method in brief: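 Human colon HCT116 cells with an inducible p53 beta-lactamase reporter are exposed to test chemicals for 16 h at 37C. Reporter induction is read as the 460/530 nm emission ratio after CCF4-AM loading, normalized to DMSO.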

[3] = TOX21_p53_BLA_p3_viability: Viability Assessment in the Tox21 HCT-116 p53 Agonism Beta-lactamase Assay, Phase 3 (AID 2283593)
Method in brief: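 HCT-116 cells (4000/well) rested 5 h at 37C, then got DMSO compounds by pin tool (217-fold dilution) for 16 h at 37C, 5% CO2. After the bla read, CellTiter-Glo was added and luminescence read at 30 min, room temperature.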

[4] = target: Cellular tumor antigen p53 (Homo sapiens) (UniProt P04637); test: TOX21_p53_BLA_p3_ratio: Tox21 HCT-116 p53 Agonism Beta-lactamase Assay, Ratio, Phase 3 (AID 2283596)
Method in brief: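 HCT116 p53-bla cells (4000/well) given compound in DMSO (217-fold dilution) after 5 h, incubated 16 h at 37C. CCF4-AM substrate 2 h at room temperature; 460/530 nm emission ratio, gain fitted against DMSO.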

[5] = TOX21_p53_BLA_p4_viability: Viability Assessment in the Tox21 HCT-116 p53 Agonism Beta-lactamase Assay, Phase 4 (AID 2283597);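 further: hits lower the luminescence signal meaning cytotoxicity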
Method in brief: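 Luminescent ATP readout (CellTiter-Glo, 30 min, room temperature) in the same wells as the p53 bla ratio. HCT116 cells were treated for 16 h at 37C with DMSO-dissolved compounds.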

[6] = target: Cellular tumor antigen p53 (Homo sapiens) (UniProt P04637); test: TOX21_p53_BLA_p5_ratio: Tox21 HCT-116 p53 Agonism Beta-lactamase Assay, Ratio, Phase 5 (AID 2283599)
Method in brief: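 HCT-116 cells carrying a p53-inducible beta-lactamase reporter were seeded at 4000 cells/well and dosed after 5 h with compound in DMSO (217-fold dilution). After 16 h at 37C, CCF4-AM substrate was added for 2 h, and the 460/530 nm emission ratio was scored as gain-of-signal versus DMSO.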

[7] = TOX21_p53_BLA_p5_viability: Viability Assessment in the Tox21 HCT-116 p53 Agonism Beta-lactamase Assay, Phase 5 (AID 2283600)
Method in brief: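 Seeded cells (4000/well) settle 5 h before compound addition. Plates then incubate 16 h at 37C, receive FRET substrate for 2 h, and finally CellTiter-Glo, with luminescence measured after a 30 min room-temperature incubation.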

[8] = target: Cellular tumor antigen p53 (Homo sapiens) (UniProt P04637); test: TOX21_p53_BLA_p4_ratio: Tox21 HCT-116 p53 Agonism Beta-lactamase Assay, Ratio, Phase 4 (AID 2283601)
Method in brief: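 HCT116 cells carrying an inducible beta-lactamase reporter were plated at 4000 cells/well, rested 5 h, then exposed to compounds in DMSO (217-fold dilution) for 16 h at 37C. CCF4-AM substrate was loaded 2 h at room temperature; 460/530 nm emission ratio scored gain-of-signal versus DMSO.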

PGR (gene 5241) [9] = target: PGR (gene 5241) (UniProt P06401); test: TOX21_PR_BLA_Followup_Agonist_ratio: Tox21 HEK293 Progesterone Receptor (PR) Agonism Beta-lactamase Follow-Up Assay, Ratio (AID 2283933)
Method in brief: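 PR-UAS-bla HEK293T cells in medium with 2% charcoal-stripped FBS were dosed after 6 h plating and incubated 16 h at 37C. LiveBLAzer FRET substrate was added for 2 h at room temperature. Cleaved/uncleaved substrate ratio fitted against DMSO; CellTiter-Glo viability run in the same wells.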

PGR (gene 5241) [10] = target: PGR (gene 5241) (UniProt P06401); test: TOX21_PR_BLA_Followup_Antagonist_ratio: Tox21 HEK293 Progesterone Receptor (PR) Antagonism Beta-lactamase Follow-Up Assay, Ratio (AID 2283934)
Method in brief: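 PR-UAS-bla HEK293T cells, 3,000/well in 2% charcoal-stripped FBS, given compound plus 1nM R5020 agonist for 16 hr at 37C. Beta-lactamase FRET substrate 2 hours, ratio cleaved/uncleaved fluorescence; viability by CellTiter-Glo in same wells.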

[11] = TOX21_PR_BLA_Followup_Agonist_viability: Viability Assessment in the Tox21 HEK293 Progesterone Receptor (PR) Agonism Beta-lactamase Follow-Up Assay (AID 2283935);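 further: signal loss means lower viability so actives are cytotoxic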
Method in brief: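 PR-UAS-bla HEK293T cells in 2% charcoal-stripped FBS medium, plated 6 hr before compound addition, exposed 16 hr at 37C. Viability read by CellTiter-Glo ATP luminescence after 30 min at room temperature, in the same wells as the beta-lactamase readout.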

[12] = TOX21_PR_BLA_Followup_Antagonist_viability: Viability Assessment in the Tox21 HEK293 Progesterone Receptor (PR) Antagonism Beta-lactamase Follow-Up Assay (AID 2283936);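 further: hits lower the luminescence signal meaning cytotoxicity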
Method in brief: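 PR-UAS-bla HEK293T cells (3,000/well, 2% charcoal-stripped FBS) given compound plus R5020 agonist, 16 h at 37C. CellTiter-Glo added after bla read, 30 min at room temperature; luminescence loss indicates cytotoxicity.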

PGR (gene 5241) [13] = target: PGR (gene 5241) (UniProt P06401); test: TOX21_PR_LUC_Followup_Agonist: Tox21 HEK293 Progesterone Receptor (PR) Agonism Luciferase Follow-Up Assay (AID 2283937; active means hit-call score of the fitted dose curve at least 0.9, where 1 is the maximum; inactive means score below 0.9)
Method in brief: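 HEK293-PR-A-luc cells, conditioned 5 days in 10% charcoal-stripped FBS medium, seeded 3,000/well for 5 h, then compound-treated 16 h at 37C. ONE-Glo luminescence read after 30 min at room temperature; gain of signal versus DMSO.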

PGR (gene 5241) [14] = target: PGR (gene 5241) (UniProt P06401); test: TOX21_PR_LUC_Followup_Antagonist: Tox21 HEK293 Progesterone Receptor (PR) Antagonism Luciferase Follow-Up Assay (AID 2283938);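 further: curve fitted upward as signal gain over DMSO baseline despite antagonist label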
Method in brief: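 Luciferase reporter in HEK293-PR-A-luc cells: 16 h compound treatment at 37C, ONE-Glo luminescence detection, DMSO as negative control and baseline.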

[15] = TOX21_PR_LUC_Followup_Antagonist_viability: Viability Assessment in the Tox21 HEK293 Progesterone Receptor (PR) Antagonism Luciferase Follow-Up Assay (AID 2283940)
Method in brief: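 HEK293-PR-A-luc cells kept in charcoal-stripped FBS medium were plated 5 h before compound addition, then exposed 16 h at 37C; viability read as cellular ATP by luciferase luminescence, loss of signal indicating cytotoxicity.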

[16] = TOX21_PR_LUC_Followup_Agonist_viability: Viability Assessment in the Tox21 HEK293 Progesterone Receptor (PR) Agonism Luciferase Follow-Up Assay (AID 2283941);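 further: loss of signal means cytotoxicity so actives lower viability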
Method in brief: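 HEK293-PR-A-luc cells, kept in 10% charcoal-stripped FBS medium, were treated with compounds for 16 h at 37C. Viability read as cellular ATP by luciferase-coupled luminescence; loss of signal indicates cytotoxicity.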

[17] = target: Thyroid hormone receptor alpha (Rattus norvegicus) + Thyroid hormone receptor beta (Rattus norvegicus) (UniProt P18113+P63059); test: TOX21_TR_LUC_GH3_Antagonist_Followup: Tox21 GH3 Thyroid Hormone Receptor Antagonism Luciferase Follow-Up Assay (AID 2283942)
Method in brief: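 Rat pituitary GH3 cells with a TRα/TRβ-driven luciferase reporter, 5 h attachment, then 15 concentrations (92 uM to 5nM final) plus 1.0 nM T3 agonist, 24 h at 37C/5% CO2. ONE-Glo luminescence; signal change fitted against DMSO baseline.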

THRA (gene 7067) = THRA (gene 7067) (UniProt P10827); test: TOX21_TRA_COA_Antagonist_Followup_ratio: Tox21 Thyroid Hormone Receptor alpha Antagonism through Coactivator Recruitment Follow-Up Assay, Ratio (AID 2283953)
Method in brief: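 520:495 nm emission ratio (excitation 340 nm) reports fluorescein-SRC-2 peptide recruitment to GST-TRα LBD by TR-FRET with Tb anti-GST antibody. Values were normalized to DMSO (0%) and T3 control wells (100%); loss of signal indicated antagonism.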

THRB (gene 7068) [18] = target: THRB (gene 7068) (UniProt P10828); test: TOX21_TRB_BLA_Antagonist_Followup_ratio: Tox21 Thyroid Hormone Receptor beta Antagonism Beta-lactamase (BLA) Follow-Up Assay, Ratio (AID 2283958)
Method in brief: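 HEK293T cells with a GAL4-TRb LBD fusion and UAS-bla reporter, 3,000 cells/well in phenol red-free DMEM with 2% charcoal-stripped FBS. Exposed 18 h at 37C to 11 concentrations in triplicate; CCF4 460:530 nm ratio after 2 h, DMSO-referenced.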

[19] = TOX21_TRB_BLA_Antagonist_Followup_viability: Viability Assessment in the Tox21 Thyroid Hormone Receptor beta Antagonism Beta-lactamase (BLA) Follow-Up Assay (AID 2283961)
Method in brief: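 In the same wells as the reporter read, cell health was gauged by CellTiter-Glo ATP luminescence, with signal loss indicating reduced viability. Cells had been exposed to test compounds for 18 h.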

THRB (gene 7068) [20] = target: THRB (gene 7068) (UniProt P10828); test: TOX21_TRB_COA_Antagonist_Followup_ratio: Tox21 Thyroid Hormone Receptor beta Antagonism through Coactivator Recruitment Follow-Up Assay, Ratio (AID 2283967)
Method in brief: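 Cell-free TR-FRET coactivator recruitment with GST-tagged TRβ LBD (5.0 nM) and fluorescein-labeled SRC-2 peptide (200 nM) detected by terbium anti-GST antibody (2 nM). The 520:495 nm emission ratio was normalized to DMSO (0%) and T3 (100%).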

Measured: AC50

Chain of Cellular tumor antigen p53 (Homo sapiens) (P04637 whole entry, looked up): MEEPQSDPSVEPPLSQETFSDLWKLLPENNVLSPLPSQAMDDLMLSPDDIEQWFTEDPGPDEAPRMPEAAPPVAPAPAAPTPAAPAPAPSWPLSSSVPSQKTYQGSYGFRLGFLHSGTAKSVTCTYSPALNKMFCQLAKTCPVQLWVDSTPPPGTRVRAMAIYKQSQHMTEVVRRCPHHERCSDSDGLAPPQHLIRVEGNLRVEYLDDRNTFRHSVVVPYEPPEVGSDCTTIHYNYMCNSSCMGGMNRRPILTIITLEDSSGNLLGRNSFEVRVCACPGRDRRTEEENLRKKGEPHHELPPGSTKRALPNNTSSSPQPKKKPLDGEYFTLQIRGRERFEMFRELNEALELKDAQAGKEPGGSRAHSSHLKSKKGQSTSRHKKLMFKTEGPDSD
Chain of PGR (gene 5241) (P06401 whole entry, looked up): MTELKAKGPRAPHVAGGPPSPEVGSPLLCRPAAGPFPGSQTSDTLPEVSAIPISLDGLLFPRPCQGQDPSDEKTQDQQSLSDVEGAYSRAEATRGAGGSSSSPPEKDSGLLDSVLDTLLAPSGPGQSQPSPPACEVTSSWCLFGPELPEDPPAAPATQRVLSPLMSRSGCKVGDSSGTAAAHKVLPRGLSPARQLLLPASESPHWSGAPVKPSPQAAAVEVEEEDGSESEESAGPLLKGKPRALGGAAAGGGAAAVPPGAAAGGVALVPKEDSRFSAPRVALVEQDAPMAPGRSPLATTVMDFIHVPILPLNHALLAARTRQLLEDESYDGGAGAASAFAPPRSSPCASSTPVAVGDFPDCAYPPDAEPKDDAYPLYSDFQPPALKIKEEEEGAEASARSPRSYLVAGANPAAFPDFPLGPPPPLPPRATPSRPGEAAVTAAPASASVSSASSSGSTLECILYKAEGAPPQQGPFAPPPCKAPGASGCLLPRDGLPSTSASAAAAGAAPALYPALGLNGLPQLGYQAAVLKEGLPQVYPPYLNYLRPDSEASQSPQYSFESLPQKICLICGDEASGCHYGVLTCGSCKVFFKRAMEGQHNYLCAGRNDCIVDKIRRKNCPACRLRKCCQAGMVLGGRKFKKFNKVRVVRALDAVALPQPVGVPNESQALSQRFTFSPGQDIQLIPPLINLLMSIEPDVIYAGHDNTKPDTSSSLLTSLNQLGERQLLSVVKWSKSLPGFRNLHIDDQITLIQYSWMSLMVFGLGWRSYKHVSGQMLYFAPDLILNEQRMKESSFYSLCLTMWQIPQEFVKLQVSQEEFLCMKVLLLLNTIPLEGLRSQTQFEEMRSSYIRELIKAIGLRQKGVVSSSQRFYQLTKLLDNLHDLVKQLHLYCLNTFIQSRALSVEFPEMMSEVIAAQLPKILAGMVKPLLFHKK
Chain of THRB (gene 7068) (P10828 whole entry, looked up, the tested form may be a part): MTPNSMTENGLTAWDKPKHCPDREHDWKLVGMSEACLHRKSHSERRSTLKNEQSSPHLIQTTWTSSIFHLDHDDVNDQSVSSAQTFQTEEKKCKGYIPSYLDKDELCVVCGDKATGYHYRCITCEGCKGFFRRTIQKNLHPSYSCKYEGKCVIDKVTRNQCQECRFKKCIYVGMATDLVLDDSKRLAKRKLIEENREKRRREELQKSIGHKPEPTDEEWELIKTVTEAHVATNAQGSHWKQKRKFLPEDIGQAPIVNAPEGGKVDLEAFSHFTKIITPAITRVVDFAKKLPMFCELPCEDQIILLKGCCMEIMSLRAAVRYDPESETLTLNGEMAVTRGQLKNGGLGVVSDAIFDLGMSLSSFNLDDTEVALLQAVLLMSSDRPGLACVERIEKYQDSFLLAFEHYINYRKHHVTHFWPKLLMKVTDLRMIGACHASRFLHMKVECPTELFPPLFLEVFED
Chain of THRA (gene 7067) (P10827 whole entry, looked up, the tested form may be a part): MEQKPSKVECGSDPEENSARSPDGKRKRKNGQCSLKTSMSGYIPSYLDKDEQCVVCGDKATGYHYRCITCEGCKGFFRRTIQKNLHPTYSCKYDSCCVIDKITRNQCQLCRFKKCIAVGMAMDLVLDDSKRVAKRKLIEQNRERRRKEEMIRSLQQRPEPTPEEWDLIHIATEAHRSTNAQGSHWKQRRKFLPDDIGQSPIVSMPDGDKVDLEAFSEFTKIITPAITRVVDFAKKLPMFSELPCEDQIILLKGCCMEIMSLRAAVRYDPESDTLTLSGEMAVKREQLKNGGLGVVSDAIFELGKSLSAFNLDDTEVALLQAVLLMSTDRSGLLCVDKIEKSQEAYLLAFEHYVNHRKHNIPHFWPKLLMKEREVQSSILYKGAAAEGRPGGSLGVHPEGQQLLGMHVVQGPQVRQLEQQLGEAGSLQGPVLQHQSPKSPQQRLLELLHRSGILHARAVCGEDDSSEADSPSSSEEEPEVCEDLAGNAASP

CCCCCCCCCCCCOCCOCCOCCOCCOCCOCCOCCOCCOCCO
active: [1] 31.5 µM | [2] 13.5 µM | [3] 27 µM | [4] 19.7 µM | [5] 20 µM | [6] 36.9 µM | [7] 23 µM | [8] 37.7 µM

COC(=O)C1=C(C)NC(COC(N)=O)=C(C(=O)OC(C)C)C1c1cccc(Cl)c1Cl (stereo unspecified)
active: [2] 33.5 µM | [5] 35.2 µM | [6] 25.5 µM | [8] 28.8 µM | PGR (gene 5241) [9] 23 µM | PGR (gene 5241) [14] 7.88 µM
not listed: [17] | THRA (gene 7067) | THRB (gene 7068) [18] | [19] | THRB (gene 7068) [20]
inactive: all other assays above

CCCCCCCC/C=C\CCCCCCCC(=O)NCc1ccc(O)c(OC)c1
active: [3] 41.5 µM
inactive: [1] | [2] | [4] | [5] | [6] | [7] | [8]

CCCCCOc1ccc(C2SC(=O)NC2=O)cc1OCC (stereo unspecified)
active: THRB (gene 7068) [18] 1.76 µM | THRB (gene 7068) [20] 10.8 µM
not listed: PGR (gene 5241) [9] | PGR (gene 5241) [10] | [11] | [12] | PGR (gene 5241) [13] | PGR (gene 5241) [14] | [15] | [16]
inactive: all other assays above

CCCCCC[C@@H](CCC)C(=O)O
inactive: [1] | [2] | [3] | [4] | [5] | [6] | [7] | [8]

Cc1cc2nc(N)sc2cc1C
inactive: [1] | [2] | [3] | [4] | [5] | [6] | [7] | [8]
